# Results as given in PubChem BioAssay (NCATS).
# Several values for one entry are separate records, joined by “and”; a condition that tells them apart may be missing. Equal values may be shown once. Inconclusive results are not listed. Where a structure was tested more than once in an assay, its records may differ in their call. Activity calls are given as the source filed them. The call rests on the fitted dose curve; in most records, active means well fitted inhibition curve with a large enough effect; inconclusive means small, poorly fitted or top-dose-only effect; inactive means no such curve, though single readings can be large or run the other way.
# Test: Primary qHTS for inhibitors of nuclear receptor binding SET domain protein 2 (NSD2) in an RCH-ACV wild type WT cells (2C) (AID 1645877); further: nearly all actives have a fitted effect of over 70% in size
# Details: RCH-ACV (leukaemia line) NSD2 WT (2C) viability, CellTiter-Glo, 72 h; series mostly up to 44.9 µM; activity change, negative = cell killing: at the top concentration
# From the text: Assay Provider: Jonathan D. Licht, MD
# University of Florida College of Medicine, Gainesville, FL
# Mutations in epigenetic regulators are common in relapsed pediatric acute lymphoblastic leukemia (ALL). Here, we uncovered the mechanism underlying the relapse of ALL driven by an activating mutation of the NSD2 histone methyltransferase (p.E1099K). […] Correction of this mutation restored glucocorticoid sensitivity. The transcriptional response to glucocorticoids was blocked in NSD2 mutant cells due to depressed glucocorticoid receptor (GR) levels and the failure of glucocorticoids to autoactivate GR expression. […] Pre-treatment of NSD2 p.E1099K cell lines and PDX samples with PRC2 inhibitors reversed glucocorticoid resistance in vitro and in vivo.
# High-throughput drug screening of isogenic RCH-ACV cell lines was performed at the National Center for Advancing Translational Science (NCATS), National Institutes of Health as previously described (1). Briefly, isogenic RCH-ACV NSD2 p.E1099K mutant (9B) and WT cells (2C) were plated at 500 cells/well in a 1536-well plate with a 72-hour incubation with compounds prior to addition of CellTiter-Glo to assess cell viability. NCATS libraries screened include: NPC, MIPE 5.0, Kinase and NPACT. To determine compound activity in the qHTS assay, the concentration-response data for each sample was plotted and modeled by a four-parameter logistic fit yielding IC50 and efficacy (maximal response) values. The area under the curve (AUC) of the dose-response curve ensures both efficacy (magnitude of cell killing) and potency (concentration that elicits cell killing) are accounted for in the analysis of activity.
# 1. Tobie D Lee, Olivia W Lee, Kyle R Brimacombe, Lu Chen, Rajarshi Guha, Sabrina Lusvarghi, Bethilehem G Tebase, Carleen Klumpp-Thomas, Robert W Robey, Suresh V Ambudkar, Min Shen, Michael M Gottesman, Matthew D Hall. A High-Throughput Screen of a Library of Therapeutics Identifies Cytotoxic Substrates of P-glycoprotein. Mol Pharmacol. 2019, Nov;96(5):629-640.
# On the % scale 0 is the no-effect control and ±100 the full control effect.
Structure (SMILES),outcome,Potency,"activity change, negative = cell killing"
CC(C)CC(=O)n1cc(C(N)=O)c(=O)cc1C(O)c1ccccc1 (stereo not given),inactive,,
O=C1N(CC2CCCCN2)CCN1c1ccccc1 (stereo not given),inactive,,
CCCCN(CCCC)C(=O)CN1C[C@H](c2ccc3c(c2)OCO3)[C@@H](C(=O)O)[C@@H]1c1ccc(OC)cc1,,inactive,
CN1C(=O)c2ccccc2-n2c(nc3ccccc3c2=O)[C@@]12O[C@H]2c1ccccc1,,,-5.41% (inactive)
CC(=O)OC[C@]12[C@H](OC(C)=O)C(=O)[C@@H]3[C@@H](OC(C)=O)[C@@]14O[C@@]3(C)COC(=O)c1cccnc1[C@@H](C)[C@H](C)C(=O)O[C@@H]([C@H](OC(C)=O)[C@@H]2OC(C)=O)[C@]4(C)O,,,-4.99% [at 17.3 µM] (inactive)
Cc1c(N2C(=O)c3ccc(C(=O)O)cc3C2=O)c(=O)n(-c2ccccc2)n1C,inactive,,
CC1(CO)CC2C(O)C(=O)C3(CO)CC3(C)C2C1 (stereo not given),,,2.34% (inactive)
COC(=O)[C@H](OC(C)=O)[C@H]1C(C)(C)C(=O)[C@H]2CC3=C4CC(=O)O[C@@H](c5ccoc5)[C@]4(C)CCC3[C@@]1(C)C2=O (stereo not given in full),,,1.91% [at 17.3 µM] (inactive)
OC[C@H]1O[C@@H](n2cnc3c2NC=NC[C@H]3O)C[C@@H]1O,,inactive,
O=C(c1ccc(NS(=O)(=O)c2cccc3cccnc23)cc1)N1CCN(CC2CC2)CC1,,,-14.7% (inactive)
O=C(C1CC1)N1CC[C@@H](Cc2n[nH]c(=O)n2-c2ccc(-c3ccc4occc4c3)cc2)C1,,inactive and 18.6 µM (active),
COc1c(OC2OC(CO)C(O)C(O)C2O)ccc(O)c1C(=O)OCc1ccccc1O[C@@H]1O[C@H](CO)[C@@H](O)[C@H](O)[C@H]1O (stereo not given in full),,,-4.51% [at 17.3 µM] (inactive)
C=C1CCC[C@]2(C)C[C@]3(O)OC(=O)C(C)=C3C[C@@H]12,,,3.09% (inactive)
C=CC(C)(CC/C=C(\C)CC/C=C(\C)CC(O)/C=C(\C)C(=O)O)O[C@@H]1O[C@H](CO)[C@@H](O)[C@H](O)[C@H]1O[C@@H]1O[C@H](CO)[C@@H](O)[C@H](O)[C@H]1O (stereo not given in full),,,-13.8% [at 17.3 µM] (inactive)
Cc1nnc(C(C)C)n1C1CC2CCC(C1)N2CC[C@H](NC(=O)C1CCC(F)(F)CC1)c1ccccc1 (stereo not given in full),,inactive,
CC1CCC2C(C)(C)C(O)CCC2(C)C12Cc1c(O)cc3c(c1O2)CN(C(CCC(N)=O)C(=O)O)C3=O (stereo not given),,,-9.41% [at 17.3 µM] (inactive)
OC1COC(OCC2OC(OCCc3ccccc3)C(O)C(O)C2O)C(O)C1O (stereo not given),,,3.54% [at 17.3 µM] (inactive)
C=C[C@@]1(C)CC(=O)C2[C@](C)(O1)[C@@H](OC(C)=O)[C@@H](O)[C@H]1C(C)(C)CCC[C@]21C (stereo not given in full),inactive [at 9.23 µM],,
C=CC1(C)C=C2C(O)CC3C(C)(C(=O)O)CCCC3(C)C2CC1 (stereo not given),inactive,,
CC1(C)CC[C@]2(C(=O)O)CC[C@]3(C)C(=CCC4[C@@]5(C)CCC(O[C@@H]6OC[C@H](O)[C@H](O)[C@H]6O[C@@H]6O[C@H](CO)[C@@H](O)[C@H](O)[C@H]6O)[C@@](C)(CO)C5CC[C@]43C)[C@@H]2C1 (stereo not given in full),,,0.102% [at 17.3 µM] (inactive)

Structure (SMILES),outcome,Potency,"activity change, negative = cell killing"
COC1(CC(C)C)NC(=O)C(O)(Cc2ccccc2)NC1=O (stereo not given),,,-16.7% (inactive)
CC(C)(OC1OC(CO)C(O)C(O)C1O)C1CCC(O)(CO)C2CC(O)C(C)(O)C2C1 (stereo not given),inactive [at 17.3 µM],,
COc1ccc(C(O[C@@H]2O[C@H](CO)[C@@H](O)[C@H](O)[C@H]2O)C(CO)Oc2ccc(/C=C/CO)cc2OC)cc1O (stereo not given in full),,,-4.36% [at 17.3 µM] (inactive)
CC1=CCC2C(C)(CO)CCCC2(CO)C1CO (stereo not given),,,-12.5% (inactive)
Cc1cc(Nc2ncc(Cl)c(Nc3ccccc3S(=O)(=O)C(C)C)n2)c(OC(C)C)cc1C1CCNCC1,,2.9 µM (active) and 3.72 µM (active),
CC(CCC1(O)OC2CC3C4CCC5CC(O[C@@H]6O[C@H](CO)[C@@H](O)[C@H](O)[C@H]6O[C@@H]6OC[C@@H](O)[C@H](O)[C@H]6O)C(O)CC5(C)C4CCC3(C)C2C1C)CO[C@@H]1O[C@H](CO)[C@@H](O)[C@H](O)[C@H]1O (stereo not given in full),inactive [at 9.23 µM],,
CC1(C)CCC[C@@]2(C)[C@H]1[C@H](O)C=C1COC(=O)[C@@]12O,,,-3.56% (inactive)
CC(=O)c1cnc2ccc(-c3cc(Cl)c(O)c(Cl)c3)nc2c1NC1CCC(CN(C)C)CC1 (stereo not given),,38.2 nM (active) and 3.7 nM (active),
Cn1ccnc1CCOC(c1cc2nccc(C(=O)O)c2[nH]1)c1ccccc1Cl (stereo not given),,,2.92% (inactive)
CC1(C)CCCC2(C)C3=C(C(=O)OC3O)C(O)CC12 (stereo not given),inactive,,
COc1c(C)c(C(=O)c2ccc(N)c(C(=O)O)c2)n2ccccc12,,inactive,
C=C(C(=O)OC)C1CCC2(C)C(O[C@@H]3O[C@H](CO)[C@@H](O)[C@H](O)[C@H]3O)CC(=O)C(C)C2C1O (stereo not given in full),,,0.381% [at 17.3 µM] (inactive)
O=C(Nc1cccnn1)N1CCC(=Cc2cccc(Oc3ccc(C(F)(F)F)cn3)c2)CC1,,10.3 µM (active),
O=C(COc1ccc(Cl)cc1)NC1CCC(NC(=O)COc2ccc(Cl)cc2)CC1 (stereo not given),,,-14% (inactive)
CC[C@H](C)/C=C(C)/C=C/C(=O)Cc1cc(O)c(C)c(O)c1C=O,,,-26.5% (inactive)
C=C(C)[C@H]1C[C@@H](O)C(=C)CC[C@@H](O)C(=C)[C@@H](O)C1,inactive,,
COc1cc(C2Oc3c(O)cc(CCCO)cc3C2CO)ccc1O[C@H]1O[C@H](C)[C@@H](O)[C@H](O)[C@@H]1O (stereo not given in full),inactive [at 17.3 µM],,
C/C=C/C=C/C=C/C(=O)O[C@@H]1[C@@H](OC)C2=C(C(=O)N(C(C)C(=O)O)C2)[C@@]2(C)CCCC(C)(C)[C@H]12 (stereo not given in full),inactive [at 17.3 µM],,
CN[C@@H]1[C@@H](O)[C@@H](O[C@@H]2[C@@H](O)[C@H](O[C@H]3O[C@H](CN)[C@@H](O)[C@H](O)[C@H]3O)[C@@H](N)C[C@H]2NC(=O)[C@@H](O)CN)OC[C@]1(C)O,,,0.32% (inactive)
CC(=O)[C@@H]1CC[C@]2(C(=O)O)CC[C@]3(C)C(CCC4[C@@]5(C)CC[C@H](O)C(C)(C)C5CC[C@]43C)C12 (stereo not given in full),,,-25.8% [at 17.3 µM] (inactive)
